Unmarked numbers belong to inactive results. Inconclusive results are not listed. The source made the active and inactive calls. Unless noted, calls come from the whole dose curve; as a rule, active = well fitted curve in the direction sought with a large enough effect in the repeat runs; inconclusive = weak or mixed curves; inactive = no such curve, though single readings can be large; an effect the other way counts as inactive or inconclusive.

Results on 22 compounds are retold here after PubChem BioAssay (Tox21).

Assay [1] in a line: qHTS assay for small molecules that induce genotoxicity in human embryonic kidney cells expressing luciferase-tagged ATAD5 (AID 651632). Note: nearly all actives have a fitted effect of over 15% in size. In short, it runs like this: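 DMSO vehicle served as the control. HEK293T reporter cells, 16 hr at 37C, then 30 min Amplite at room temperature; ATAD5 induction is measured as luciferase activity.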
(Quantitative high-throughput screening tests each substance at several concentrations.)

Assay [2] is described as follows: qHTS assay for small molecule agonists of the p53 signaling pathway - cell viability (AID 651633; calls by dose curve;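 note: p53RE-bla HCT reporter cells with a stable beta-lactamase p53 reporter; series mostly up to about 83 µM; nearly all actives have a fitted effect of over 30% in size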). In short, it runs like this: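 p53RE-bla cells, seeded at 4,000 per well and rested 5 h at 37 C/5% CO2, received compounds in DMSO for 16 h at 37 C. CellTiter-Glo was then added, and luminescence was read after 30 min at room temperature to gauge cytotoxicity.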
Assay [3] in a line: qHTS assay for small molecule disruptors of the mitochondrial membrane potential - cell viability (AID 720634; calls by dose curve;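 note: human HepG2 liver cancer cells; series mostly up to about 83 µM; nearly all actives have a fitted effect of over 20% in size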). The procedure, abridged:
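Viability of HepG2 cells is scored from ATP content by luminescence; cells are exposed to compound for 1 hr at 37 C and 5% CO2, then dosed with m-MPI dye before the CellTiter-Glo reagent.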

Assay [4] is described as follows: qHTS assay to test for compound auto fluorescence at 590 nm (red) in HepG2 cells (AID 720674). The procedure, abridged: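 Intrinsic compound fluorescence in the red window (Ex/Em 540/590 nm) is measured in attached HepG2 cells exposed for 1 hr, DMSO vehicle as baseline, benchmarked to Rose Bengal sodium.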
Assay [5] is described as follows: qHTS assay to test for compound auto fluorescence at 535 nm (green) in HepG2 cells (AID 720675).
Assay [6] is described as follows: qHTS assay to test for compound auto fluorescence at 460 nm (blue) in HEK293 cells (AID 720678). In short, it runs like this: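 Measured: blue fluorescence (Ex 405/Em 460 nm) of compound-treated HEK293 cells, incubated overnight at 37C with 5% CO2 and scaled to triamterene equivalents.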
Assay [7] is described as follows: qHTS assay to test for compound auto fluorescence at 590 nm (red) in HEK293 cells (AID 720679). The procedure, abridged:
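Using HEK293 cells at 2,000 per well, the screen added 23 nL of each compound after cell attachment and incubated overnight (37C, 5% CO2). The plate reader then captured red-label fluorescence, Ex/Em 540/590nm.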

The nature of assay [8]: qHTS assay for small molecules that induce genotoxicity in human embryonic kidney cells expressing luciferase-tagged ATAD5 - cell viability (AID 651634; calls by dose curve; note: nearly all actives have a fitted effect of over 25% in size). The procedure, abridged: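 Here HEK293T cells with the ATAD5 luciferase reporter are incubated with test compounds for 15.5 hr, and cytotoxicity is then gauged by measuring protease activity in live cells using fluorescence.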

Assay [9] in a line: qHTS assay for small molecule disruptors of the mitochondrial membrane potential (AID 720635). Note: potency is the fitted concentration of half-maximal effect. In short, it runs like this:
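HepG2 cells (2,000/well) attached overnight at 37C, then took compound for 1 hr at 37C, 5% CO2. Mito-MPS dye was added for 30 min; fluorescence was read at 490/535 nm (monomers) and 540/590 nm (aggregates).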
% is set by controls: 0 for no effect and ±100 for the full control effect.

For `CCCC(=O)Nc1ccc(OCC(O)CNC(C)C)c(C(C)=O)c1` (configuration not stated), the compound was classed as inactive in [1], in assay [2] and in assay [3]. Further, in assay [4], the fluorescence, relative to Rose Bengal was -0.376% [at 18.6 µM]. For the same compound, the fluorescence, % of fluorescein control in [5] was -0.0898% [at 18.6 µM]. For the same compound, the fluorescence, % of triamterene in assay [6] was 0.0234% [at 18.6 µM]. The fluorescence, % of fluorescent control in assay [7] was -0.0649% [at 18.6 µM].

On to `CC(=O)Nc1ccc(OC(=O)c2ccccc2OC(C)=O)cc1`, for which the result in [1], in assay [3], in [4], in assay [5] and in assay [6] was inactive. Also, the Potency entry in [8] is “inactive”.

In the case of `NCCOCCN`, the compound was classed as inactive in [1], in assay [2], in assay [4], in [5] and in assay [6]. In assay [8], the Potency entry is “inactive”.

As for `CN(C)CCOC(=O)C(c1ccccc1)C1(O)CCCC1` (configuration not stated), the compound was called inactive in [1], in assay [3], in [4], in [5] and in assay [7]. The Potency entry in assay [8] and in assay [9] was “inactive” in each case.

As to `ONc1ccccc1`, the compound was called inactive in assay [1], in assay [2], in [4], in [5], in assay [6] and in assay [7]. For the same compound, the Potency result in assay [8] is “inactive”.

For `CC1(C)CC(OC(=O)CCCCCCCCC(=O)OC2CC(C)(C)NC(C)(C)C2)CC(C)(C)N1`, the outcome in [1] and in assay [2] was inactive. The Potency result in assay [8] is “inactive”. Moreover, the Potency in [9] was 2.96 µM (active). In [4], the fluorescence, relative to Rose Bengal was 0.031% [at 18.6 µM]. Also, the fluorescence, % of fluorescein control in assay [5] was -0.0628% [at 18.6 µM]. Moreover, in [6], the fluorescence, % of triamterene is -0.0282% [at 18.6 µM]. For the same compound, the fluorescence, % of fluorescent control in assay [7] was 0.252% [at 18.6 µM].

As to `Nc1nnnn1-c1ccccc1`, the outcome in assay [1], in assay [3], in assay [4], in assay [5], in assay [6] and in assay [7] was inactive. Besides, the Potency entry in [8] and in assay [9] was “inactive” each time.

`CC(=O)OC(C)=O`: the result in [1], in assay [2], in assay [4], in assay [5] and in assay [7] was inactive. The Potency result in [8] was “inactive”.

For `CN1C[C@@H]2C[C@H]1CN2c1cc2c(cc1F)c(=O)c(C(=O)O)cn2C1CC1`, the result in assay [1], in assay [2], in assay [3], in [4], in assay [5] and in assay [6] was inactive. For the same compound, in assay [7], the compound was called inactive.

Regarding `O=Cc1ccccc1Cl`, the result in assay [1], in assay [3], in assay [4], in [5] and in assay [7] was inactive. Besides, the Potency entry in [8] and in [9] was “inactive” throughout.

Regarding `C=C(C)[C@@H]1CC=C(C)CC1`, the compound was classed as inactive in [1], in assay [2], in [5], in assay [6] and in [7]. Further, the Potency result in assay [8] was “inactive”.

`CN(C)CCN(C)CCO`: the compound was called inactive in assay [1], in assay [2], in assay [3], in assay [4], in assay [5] and in [6]. In addition, in [7], the compound was classed as inactive. In addition, the Potency result in assay [9] is “inactive”.

Take `O/N=C/C=N/O`: the compound was classed as inactive in assay [2], in assay [3], in assay [4] and in assay [5]. For the same compound, in assay [9], the Potency entry is “inactive”.

For `CO/N=C(/C(=O)N[C@@H]1C(=O)N2C(C(=O)[O-])=C(C[n+]3ccn4ncccc43)CS[C@H]12)c1nsc(N)n1`, the result in assay [1], in [4], in assay [5] and in [6] was inactive. The Potency entry in [8] and in assay [9] was “inactive” in each case.

For the compound `CCC(=O)c1c(O)cc(O)cc1O`, the compound was called inactive in [2], in [4], in assay [5] and in assay [7]. The Potency in [9] is 11.9 µM (active).

For the compound `Cc1ccc(C)c([N+](=O)[O-])c1`, the outcome in [2], in assay [3], in assay [4], in [5], in [6] and in [7] was inactive. Moreover, the Potency result in assay [8] and in assay [9] was “inactive” in each case.

In the case of `O=C1CCC(=O)N1Cl`, the outcome in assay [1], in assay [4], in assay [5], in assay [6] and in assay [7] was inactive. Further, the Potency entry in [8] is “inactive”.

With `C[Si]1(C)O[Si](C)(C)O[Si](C)(C)O[Si](C)(C)O[Si](C)(C)O1`, the compound was classed as inactive in assay [1], in [3], in assay [5], in assay [6] and in [7]. Besides, the Potency result in assay [9] is “inactive”.

For `Cc1c(NC(=O)c2cccnc2)c(=O)n(-c2ccccc2)n1C`, the compound was classed as inactive in [2] and in [3]. Further, the Potency entry in assay [8] and in assay [9] was “inactive” each time. The fluorescence, relative to Rose Bengal in [4] was 0.269% [at 18.6 µM]. Also, in assay [5], the fluorescence, % of fluorescein control was -0.0361% [at 18.6 µM]. Further, the fluorescence, % of triamterene in assay [6] was -0.0133% [at 18.6 µM]. Further, the fluorescence, % of fluorescent control in [7] was 0.237% [at 18.6 µM].

Regarding `Cn1c(=O)c2c(ncn2CCO)n(C)c1=O`, the Potency entry in [9] is “inactive”. For the same compound, the outcome in assay [4], in assay [5], in assay [6] and in assay [7] was inactive.

For `C=CCN1C[C@H](C(=O)N(CCCN(C)C)C(=O)NCC)C[C@@H]2c3cccc4[nH]cc(c34)C[C@H]21`, the outcome in [3], in assay [4], in assay [5], in [6] and in assay [7] was inactive.

Consider `CCC(C)C(C)=O` (configuration not stated), for which the outcome in assay [2], in assay [4], in [5] and in assay [6] was inactive. Moreover, the Potency result in [8] was “inactive”.
